Compound activity deposited in PubChem BioAssay by National Center for Advancing Translational Sciences (NCATS).
Compounds with a hit are over-represented: about 5% of the library has one in this group of screens.
Vaccinia Venus: inhibitors of vaccinia virus (Venus reporter); Vaccinia virus Venus reporter expression, fluorescence; Potency, µM (titrated, usually from 36.5 µM), without a hit: top-dose activity change, negative = inhibition, most hits filed as inhibitors; 330,000 tested, 0.46% active; AID 720580; calls by dose curve; tested in A549 cells; further: potency means the concentration at half of the fitted maximal effect; nearly all actives have a fitted effect of over 30% in size
HCMV antiviral: human cytomegalovirus inhibition; HFF cells, HCMV-luciferase reporter, 72 h; hits give low values; activity change, negative = inhibition, % at 57.5 µM; 410,000 tested, 4.5% active; AID 1259415; in the data active means activity change below about -60%; inconclusive means no clear call, values can overlap the other calls; inactive means above about -39%
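After 16 h attachment at 37C, HFF cells received test compound and HCMV-luciferase (1 PFU/cell); reporter luminescence read 72 h later, data normalized against buffer-only and known inhibitor Salinomycin.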
Vaccinia mCherry: inhibitors of vaccinia virus infection (mCherry reporter signal); Vaccinia virus mCherry reporter infection, fluorescence; Potency, µM (doses to about 36.5 µM), for inactives: at the highest dose activity change, negative = inhibition, hits mostly inhibitors; 310,000 tested, 0.63% active; AID 720579; calls by dose curve; tested in A549 cells; further: potency means the concentration at half of the fitted maximal effect; nearly all actives have a fitted effect of over 35% in size
Tb PYK inh: blocks Trypanosoma brucei pyruvate kinase | 410,000 tested, 0.12% active | Q57TT1 | Potency, µM (series often up to 76.8 µM), for the others: top-dose activity, negative = inhibition, usual class: inhibitors | TbPYK enzyme, Kinase-Glo Plus ATP luminescence, 45 min; further: potency means the concentration at half of the fitted maximal effect; nearly all actives have a fitted effect of over 50% in size
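Luminescence from Kinase-Glo Plus, added after a 45-minute room-temperature reaction, served as the end-point read-out. The enzyme and substrate were preincubated with compound before ADP (130 uM final) initiated turnover. Concentration-effect curves came from normalized qHTS data.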
LmPK inhibitor: LmPK (Leishmania mexicana) enzyme inhibition. Q27686. 290,000 tested, 0.37% active. purified LmPK, Kinase-Glo ATP luminescence, 1 h. Potency, µM (doses to about 57.5 µM), without a hit: top-dose activity change, negative = inhibition, actives largely listed as inhibitors. AID 1721; further: potency means the concentration at half of the fitted maximal effect
Target sequence (Q27686 whole entry, looked up): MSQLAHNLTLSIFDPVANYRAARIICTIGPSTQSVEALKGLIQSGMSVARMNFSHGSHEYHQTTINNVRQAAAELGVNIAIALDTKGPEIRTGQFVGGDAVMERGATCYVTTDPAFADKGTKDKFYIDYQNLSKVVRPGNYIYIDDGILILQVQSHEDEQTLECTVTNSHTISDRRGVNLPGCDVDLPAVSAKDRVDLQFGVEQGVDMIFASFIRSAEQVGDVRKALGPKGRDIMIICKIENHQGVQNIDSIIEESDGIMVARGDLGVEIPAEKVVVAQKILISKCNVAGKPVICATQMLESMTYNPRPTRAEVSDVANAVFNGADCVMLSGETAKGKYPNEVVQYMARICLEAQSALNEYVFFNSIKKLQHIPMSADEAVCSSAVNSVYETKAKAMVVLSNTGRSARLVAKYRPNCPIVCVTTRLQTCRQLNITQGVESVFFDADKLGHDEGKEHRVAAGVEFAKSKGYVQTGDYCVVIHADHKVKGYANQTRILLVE
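qHTS format; LmPK 0.1 nM; substrates PEP 0.5 mM and ADP 0.1 mM. One-hour room-temperature incubation, then coupled luciferase luminescence; 0.5 nM enzyme wells mark activation.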
* = called active by the depositor; i = inactive; ? = inconclusive; . = no result shown; [ ] = remark or other dose. Unless noted, the call rests on the fitted dose curve; in most records, active means well fitted curve in the direction sought with a large enough effect; inconclusive means small, poorly fitted or top-dose-only effect, or another doubt; inactive means no such curve, though single readings can be large; an effect the other way counts as inactive or inconclusive. On the % scale 0 is the no-effect control and ±100 the full control effect.

SMILES	Vaccinia Venus	HCMV antiviral	Vaccinia mCherry	Tb PYK inh	LmPK inhibitor
CCc1c(C)sc2c1CCN(Cc1cccc(F)c1)C2c1ccccc1 (stereo unspecified)	-10%	-78*	-25%	1%	.
COc1ccc(NS(=O)(=O)c2ccc(NS(=O)(=O)c3ccc4c(c3)OCCO4)cc2)cc1	-3%	18	6%	-1%	.
COc1ccc(C2CC(=O)c3c(O)cc(O[C@H]4OC(COC5OC(C)C(O)C(O)[C@@H]5O)C(O)C(O)C4O)cc3O2)cc1O (stereo partly specified)	0%	.	0%	.	.
CCCCNS(=O)(=O)c1ccc2nc(SCC(=O)Nc3ccccc3Cl)[nH]c2c1	?	-82*	?	-4%	3%
Nc1ncnc2c1nc(SCCO)n2Cc1ccccc1	-6%	-74*	-9%	-3%	5%
NS(=O)(=O)c1ccc(CCNC(=O)c2cc(-c3cc(Cl)ccc3O)n[nH]2)cc1	.	-80*	.	3%	6%
CCC(=O)NCCCc1nc2ccccc2n1Cc1ccccc1F	.	-14	.	-4%	0%
CCN(CC(=O)Nc1ccc(NC(C)=O)cc1)C(=O)/C=C/c1ccco1	0%	-12	-11%	-1%	.
CC(C)C(=O)Nc1cc2c3c(c1)CCC(=O)N3CCC2	.	-18	.	-2%	-3%
O=C(Nc1ccc(OCc2cc(=O)n3c4c(sc3n2)CCCC4)cc1)c1ccccc1	?	-105*	1%	5%	.
CC(=O)c1cccc(N(C(=O)c2csnn2)C(C(=O)NC2CCCC2)c2ccccc2)c1 (stereo unspecified)	7%	-22	-14%	-2%	12%
S=c1[nH]nc(Cc2ccccc2)n1Cc1ccco1	.	-109*	.	?	-22%
CC1CN(CC(=O)c2ccccc2Cl)CC(C)O1 (stereo unspecified)	-5%	-61*	i	-15%	1%
Cc1cc(=O)oc2c(C)c(OCC(=O)N3CCC(C(=O)O)CC3)ccc12	-1%	4	0%	1%	-10%
CCn1c(=O)c2c(nc3n2CCN3c2ccccc2)n(C)c1=O	-10%	-75*	-2%	1%	2%[11.5 µM]
O=C(c1ccc(CSc2nc3ccncc3[nH]2)cc1)N1CCN(c2cccc(Cl)c2)CC1	?	-90*	?	-6%	2%
CC1CCN(C2=NC(=O)/C(=C/c3cn(-c4ccccc4)nc3-c3cccc(S(=O)(=O)N(C)C)c3)S2)CC1	5%	-62*	-9%	-1%	0%
COC(=O)CNC(=O)c1ccc(C)s1	-1%	-102*	-12%	-6%	-2%
COc1ccc(N(C)S(=O)(=O)c2cccc(C(=O)Nc3ccc(OC)nc3)c2)cc1	.	-68*	.	.	3%
CC1(C(=O)NS(=O)(=O)c2cccc(C#N)c2)CCN1C(=O)c1ccccc1 (stereo unspecified)	7%	-17	60%	0%	.
CC1=Nc2cc(C(=O)NCCCN3CCOCC3)ccc2Sc2c(C)ccc(C)c21	?	-68*	-18%	0%	7%
O=C(NCc1ccc2c(c1)OCO2)c1ccc2c(=O)n(C3CCCC3)c(=O)[nH]c2c1	.	40	.	-1%	1%
COc1ccc(-n2sc3ccccc3c2=O)cc1	?	-102*	-26%	11µM*	.
O=C(Nc1cccc(S(=O)(=O)N2CCOCC2)c1)C1CC1	.	?	.	0%	.
CC(O)CNc1nc2c(c(=O)n(Cc3ccc(Br)cc3)c(=O)n2C)n1C (stereo unspecified)	.	27	.	6%	-2%
SMILES	Vaccinia Venus	HCMV antiviral	Vaccinia mCherry	Tb PYK inh	LmPK inhibitor
Cc1ccc(C2c3[nH]c4ccccc4c3CCN2C(=O)c2ccccc2Br)cc1 (stereo unspecified)	-12%	-78*	-13%	3%	.
CC(NC(=O)NC1CCCCC1)c1ccccc1 (stereo unspecified)	-11%	?	i	3%	-2%
c1ccc(C2=NOC(c3nnc(-c4ccccc4)o3)C2)cc1 (stereo unspecified)	-3%	0	-6%	10%	.
CCCCN(CCCNC(=O)c1ccc2c(c1)NC(=O)CN2C)c1ccccc1	-24%	-98*	-25%	-2%	.
CCOC(=O)c1c(C)nc2c(c1-c1cc(OC)ccc1OC)C(=O)c1ccccc1-2	.	-23	.	.	0%
COc1cc2cc(C(c3nnnn3C3CCCC3)N3CCCCC3)c(=O)[nH]c2cc1OC (stereo unspecified)	-4%	13	i	-1%	3%
COC(=O)C1=C(c2ccccc2)c2ccccc2S(=O)(=O)N1CC(=O)Nc1cc(C)ccc1C	-10%	-10	-14%	2%	.
CC(C)(C)c1ccc(CN2C(=O)CSC2=O)cc1	-12%	-19	i	9%	12%
CC(=O)Oc1c(C)cc(Cl)cc1C(=O)Nc1ccc([N+](=O)[O-])cc1Cl	.	-98*	.	-8%	-1%
C=C1CCC(OC(C)=O)/C(C)=C/CC2[C@H]1CC2(C)C (stereo partly specified)	-12%	.	-9%	.	.
CCc1nnc(N/N=C/c2c(Cl)cccc2Cl)n1N	-9%	-34	-17%	4%	2%
CC(=O)CSc1ccc(-c2nc3cc(C)c(C)cc3[nH]2)cn1	-13%	-100*	-26%	1%	0%
CCn1c(NN=O)nc2ccccc21	-28%	-103*	?	-13%	5%
Cc1cc(CNC(=O)[C@H]2C[C@@H]2[C@H](NP(=O)(c2ccccc2)c2ccccc2)c2ccccc2)nn1C	-3%	-91*	i	-4%	1%
O=S(=O)(Nc1ccc2c(c1)OCCO2)c1cccs1	-18%	-77*	i	-7%	-1%
O=C(CN1C(=O)C2(SCC(=O)N2c2ccccc2)c2ccccc21)NCCc1ccccc1 (stereo unspecified)	-7%	0	-21%	7%	.
COc1ccc(CN(C(=O)c2ccccc2OC)C2CCS(=O)(=O)C2)cc1 (stereo unspecified)	.	42	.	-11%	0%
O=S(=O)(c1ccc(F)c(F)c1F)N1CCN(c2ncnc3sccc23)CC1	?	-79*	?	-7%	.
S=C(N/N=C/c1ccc2ncccc2c1)Nc1ccccc1	11µM*	-15	7.9µM*	-5%	-5%
COc1cccc(C(=O)NNC(=O)C(=O)N2CCCCC2)c1	-13%	-67*	i	14%	3%
O=C(Cc1ccc[nH]c1=O)c1ccc(F)cc1	-17%	.	-14%	.	.
Cc1cccc(C(C)C)c1NC(=O)c1c(-c2ccccc2)noc1C	.	-62*	.	-5%	3%
Cc1ccc2nc(-c3ccc(NC(=O)CCS(=O)(=O)c4ccccc4)cc3)sc2c1	-22%	-71*	-27%	-2%	1%
